These results are taken from PubChem BioAssay AID1494157 (National Center for Advancing Translational Sciences (NCATS), 2020).

Records with an inconclusive call do not appear. A number with no mark means an inactive call. The source made the active and inactive calls. Calls follow the shape of the full dose curve.

The assay can be described thus: Confirmatory qHTS for inhibitors of MERS-S pseudo-typed particle cell entry. To be noted: MERS-S pseudotyped particle entry, luciferase reporter; series mostly up to 57.1 µM; activity change, negative = inhibition: at the top concentration.
For the compound `CN(C)CCC=C1c2ccccc2C(C)(C)c2ccccc21`, the Potency is 15.2 µM (active).

Take `COc1cc2c(cc1Cc1cccc(Cl)c1F)c(=O)c(C(=O)O)cn2[C@H](CO)C(C)C`: the Potency is 0.304 µM (active).

Regarding `c1ccc2c(c1)Sc1ccccc1N2CC1CN2CCC1CC2` (centres undefined), the Potency is 12.1 µM (active).

On to `N=C(N)c1ccc(OCCCCCOc2ccc(C(=N)N)cc2)cc1`, for which the Potency is 12.1 µM (active).

For the compound `C[C@]12CC[C@H](O)C[C@H]1CCC1C2CC[C@]2(C)[C@@H](c3ccc(=O)oc3)C[C@H]3O[C@]132` (some centres undefined), the Potency is 3.83 µM (active).

In the case of `C=CC(=O)Nc1cc(Nc2nccc(-c3cn(C)c4ccccc34)n2)c(OC)cc1N(C)CCN(C)C`, the Potency is 6.81 µM (active).

Regarding `CCn1cc(C(=O)O)c(=O)c2cc(F)c(N3CCNC(C)C3)c(F)c21` (centres undefined), the “activity change, negative = inhibition” value is 0%.

Take `CC(=O)Oc1ccccc1C(=O)Nc1ncc([N+](=O)[O-])s1`: the Potency is 10.8 µM (active).

Turning to `N#CC(c1ccc(Cl)cc1)c1c(Cl)cc(-n2ncc(=O)[nH]c2=O)cc1Cl` (centres undefined), the Potency was 7.64 µM (active).

On to `CN1CC[C@H](CN2c3ccccc3Sc3ccccc32)C1`, for which the Potency was 15.2 µM (active).

Take `CN1CCN(CCC=C2c3ccccc3Sc3ccc(S(=O)(=O)N(C)C)cc32)CC1`: the Potency was 6.07 µM (active).

With `CCN(CC)Cc1cc(Nc2ccnc3cc(Cl)ccc23)ccc1O`, the Potency is 9.61 µM (active).

With `C=CC1(C)CC(=O)C2(O)C(C)(O1)C(OC(C)=O)C(OC(=O)CCN(C)C)C1C(C)(C)CCC(O)C12C` (centres undefined), the “activity change, negative = inhibition” value was 0%.

For the compound `CNC(=O)c1cc(Oc2ccc(NC(=O)Nc3ccc(Cl)c(C(F)(F)F)c3)c(F)c2)ccn1`, the Potency is 15.2 µM (active).

On to `Nc1nc(Cl)nc2c1ncn2C1CC(O)C(CO)O1` (centres undefined), for which the Potency was 12.1 µM (active).

For `C[n+]1c2cc(N)ccc2cc2ccc(N)cc21` (tested in a mixture with another compound), the Potency is 1.92 µM (active).

As to `O=C1CCc2ccc(OCCCCN3CCN(c4cccc(Cl)c4Cl)CC3)cc2N1`, the Potency was 12.1 µM (active).

Regarding `COc1cc2nccc(Oc3ccc(NC(=O)C4(C(=O)Nc5ccc(F)cc5)CC4)cc3)c2cc1OC`, the Potency is 12.1 µM (active).

For the compound `COc1cc2nccc(Oc3ccc(NC(=O)NC4CC4)c(Cl)c3)c2cc1C(N)=O`, the Potency was 17.1 µM (active).

Take `CN1CCCCC1CCN1c2ccccc2Sc2ccc(S(C)=O)cc21` (centres undefined): the Potency was 17.1 µM (active).

`CC(C)OC(=O)[C@H](C)N[P@](=O)(CO[C@H](C)Cn1cnc2c(N)ncnc21)Oc1ccccc1`: the Potency was 0.0152 µM (active).

For the compound `CCCCCCCCCCCCCC[n+]1ccc(C)cc1`, the Potency was 2.41 µM (active).

For the compound `CC(C)C[C@H](NC(=O)[C@H](CCc1ccccc1)NC(=O)CN1CCOCC1)C(=O)N[C@@H](Cc1ccccc1)C(=O)N[C@@H](CC(C)C)C(=O)[C@@]1(C)CO1`, the Potency was 0.192 µM (active).

With `COc1ccc(Cc2nccc3cc(OC)c(OC)cc23)cc1OC`, the Potency is 4.82 µM (active).

`OCCN1CCN(CC/C=C2/c3ccccc3Sc3ccc(C(F)(F)F)cc32)CC1`: the Potency is 12.1 µM (active).

For the compound `C=C(C)[C@H]1Cc2c(ccc3c2O[C@@H]2COc4cc(OC)c(OC)cc4[C@@H]2C3=O)O1`, the Potency was 0.0136 µM (active).

With `CN(C)CC/C=C1\c2ccccc2Sc2ccc(Cl)cc21`, the Potency was 8.57 µM (active).

Consider `Cc1oncc1C(=O)Nc1ccc(C(F)(F)F)cc1`, for which the “activity change, negative = inhibition” value was 0%.

Consider `NCCNc1ccc(NCCN)c2c1C(=O)c1ccncc1C2=O`, for which the Potency was 19.2 µM (active).
